# Measurements reported in the supplement of paper PMC4466140.
# Biological target: AgAbp1
# Assay: SPOT peptide array binding signal intensity (averaged, normalized) (arbitrary units (background-subtracted, floor 0; scale differs between SH3 domains)); higher = stronger binding of the SH3 domain to the peptide
# Method: (§1)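 GST-tagged SH3 domains from S. cerevisiae (Sc), A. gossypii (Ag), C. albicans (Ca) and S. pombe (Sp) were incubated at 10 ug/ml overnight at 4 C on cellulose SPOT membranes carrying 292 synthetic 15-mer peptides mined from the S. cerevisiae proteome (cysteines replaced by serines). Binding was detected with anti-GST antibody, HRP secondary and chemiluminescence, quantified with Genespotter, and reported as normalized spot intensities averaged over biological replicates.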
row,Binder,SPOT peptide array binding signal intensity
1,VRTRRRPPPPPIPST,28.5

# Biological target: AgBbc1
# Assay: as above
# Method: as §1
row,Binder,SPOT peptide array binding signal intensity
1,VRTRRRPPPPPIPST,892

# Biological target: AgBem1-D1
# Assay: as above
# Method: as §1
row,Binder,SPOT peptide array binding signal intensity
1,VRTRRRPPPPPIPST,472

# Biological target: AgBzz1-D1
# Assay: as above
# Method: as §1
row,Binder,SPOT peptide array binding signal intensity
1,VRTRRRPPPPPIPST,3600

# Biological target: AgBzz1-D2
# Assay: as above
# Method: as §1
row,Binder,SPOT peptide array binding signal intensity
1,VRTRRRPPPPPIPST,940

# Biological target: AgCyk3
# Assay: as above
# Method: as §1
row,Binder,SPOT peptide array binding signal intensity
1,VRTRRRPPPPPIPST,2

# Biological target: AgFus1
# Assay: as above
# Method: as §1
row,Binder,SPOT peptide array binding signal intensity
1,VRTRRRPPPPPIPST,30

# Biological target: AgHof1
# Assay: as above
# Method: as §1
row,Binder,SPOT peptide array binding signal intensity
1,VRTRRRPPPPPIPST,258

# Biological target: AgHse1
# Assay: as above
# Method: as §1
row,Binder,SPOT peptide array binding signal intensity
1,VRTRRRPPPPPIPST,29

# Biological target: AgLsb1
# Assay: as above
# Method: as §1
row,Binder,SPOT peptide array binding signal intensity
1,VRTRRRPPPPPIPST,91.8

# Biological target: AgLsb4
# Assay: as above
# Method: as §1
row,Binder,SPOT peptide array binding signal intensity
1,VRTRRRPPPPPIPST,44.5

# Biological target: AgMyo5
# Assay: as above
# Method: as §1
row,Binder,SPOT peptide array binding signal intensity
1,VRTRRRPPPPPIPST,274

# Biological target: AgNbp2
# Assay: as above
# Method: as §1
row,Binder,SPOT peptide array binding signal intensity
1,VRTRRRPPPPPIPST,840

# Biological target: AgRvs167
# Assay: as above
# Method: as §1
row,Binder,SPOT peptide array binding signal intensity
1,VRTRRRPPPPPIPST,5.5

# Biological target: AgSho1
# Assay: as above
# Method: as §1
row,Binder,SPOT peptide array binding signal intensity
1,VRTRRRPPPPPIPST,≤ 0

# Biological target: AgSla1-D1-D2
# Assay: as above
# Method: as §1
row,Binder,SPOT peptide array binding signal intensity
1,VRTRRRPPPPPIPST,20

# Biological target: AgSla1-D3
# Assay: as above
# Method: as §1
row,Binder,SPOT peptide array binding signal intensity
1,VRTRRRPPPPPIPST,346

# Biological target: CaAbp1-D1
# Assay: as above
# Method: as §1
row,Binder,SPOT peptide array binding signal intensity
1,VRTRRRPPPPPIPST,61

# Biological target: CaAbp1-D2
# Assay: as above
# Method: as §1
row,Binder,SPOT peptide array binding signal intensity
1,VRTRRRPPPPPIPST,55

# Biological target: CaBbc1
# Assay: as above
# Method: as §1
row,Binder,SPOT peptide array binding signal intensity
1,VRTRRRPPPPPIPST,1060

# Biological target: CaBem1-D1
# Assay: as above
# Method: as §1
row,Binder,SPOT peptide array binding signal intensity
1,VRTRRRPPPPPIPST,165

# Biological target: CaBzz1-D1
# Assay: as above
# Method: as §1
row,Binder,SPOT peptide array binding signal intensity
1,VRTRRRPPPPPIPST,6060

# Biological target: CaBzz1-D2
# Assay: as above
# Method: as §1
row,Binder,SPOT peptide array binding signal intensity
1,VRTRRRPPPPPIPST,3990

# Biological target: CaCyk3
# Assay: as above
# Method: as §1
row,Binder,SPOT peptide array binding signal intensity
1,VRTRRRPPPPPIPST,108

# Biological target: CaFus1
# Assay: as above
# Method: as §1
row,Binder,SPOT peptide array binding signal intensity
1,VRTRRRPPPPPIPST,7.5

# Biological target: CaHof1
# Assay: as above
# Method: as §1
row,Binder,SPOT peptide array binding signal intensity
1,VRTRRRPPPPPIPST,≤ 0

# Biological target: CaHse1
# Assay: as above
# Method: as §1
row,Binder,SPOT peptide array binding signal intensity
1,VRTRRRPPPPPIPST,13.8

# Biological target: CaLsb1
# Assay: as above
# Method: as §1
row,Binder,SPOT peptide array binding signal intensity
1,VRTRRRPPPPPIPST,≤ 0

# Biological target: CaLsb4
# Assay: as above
# Method: as §1
row,Binder,SPOT peptide array binding signal intensity
1,VRTRRRPPPPPIPST,176

# Biological target: CaMyo5
# Assay: as above
# Method: as §1
row,Binder,SPOT peptide array binding signal intensity
1,VRTRRRPPPPPIPST,13

# Biological target: CaNbp2
# Assay: as above
# Method: as §1
row,Binder,SPOT peptide array binding signal intensity
1,VRTRRRPPPPPIPST,610

# Biological target: CaRvs167
# Assay: as above
# Method: as §1
row,Binder,SPOT peptide array binding signal intensity
1,VRTRRRPPPPPIPST,48.5

# Biological target: CaRvs167-3
# Assay: as above
# Method: as §1
row,Binder,SPOT peptide array binding signal intensity
1,VRTRRRPPPPPIPST,2

# Biological target: CaSho1
# Assay: as above
# Method: as §1
row,Binder,SPOT peptide array binding signal intensity
1,VRTRRRPPPPPIPST,25.5

# Biological target: CaSla1-D1-D2
# Assay: as above
# Method: as §1
row,Binder,SPOT peptide array binding signal intensity
1,VRTRRRPPPPPIPST,2380

# Biological target: CaSla1-D3
# Assay: as above
# Method: as §1
row,Binder,SPOT peptide array binding signal intensity
1,VRTRRRPPPPPIPST,296

# Biological target: ScAbp1
# Assay: as above
# Method: as §1
row,Binder,SPOT peptide array binding signal intensity
1,VRTRRRPPPPPIPST,19

# Biological target: ScBbc1
# Assay: as above
# Method: as §1
row,Binder,SPOT peptide array binding signal intensity
1,VRTRRRPPPPPIPST,358

# Biological target: ScBem1-D1
# Assay: as above
# Method: as §1
row,Binder,SPOT peptide array binding signal intensity
1,VRTRRRPPPPPIPST,46

# Biological target: ScBzz1-D1
# Assay: as above
# Method: as §1
row,Binder,SPOT peptide array binding signal intensity
1,VRTRRRPPPPPIPST,1430

# Biological target: ScBzz1-D2
# Assay: as above
# Method: as §1
row,Binder,SPOT peptide array binding signal intensity
1,VRTRRRPPPPPIPST,210

# Biological target: ScCyk3
# Assay: as above
# Method: as §1
row,Binder,SPOT peptide array binding signal intensity
1,VRTRRRPPPPPIPST,20.5

# Biological target: ScFus1
# Assay: as above
# Method: as §1
row,Binder,SPOT peptide array binding signal intensity
1,VRTRRRPPPPPIPST,10

# Biological target: ScHof1
# Assay: as above
# Method: as §1
row,Binder,SPOT peptide array binding signal intensity
1,VRTRRRPPPPPIPST,0.75

# Biological target: ScHse1
# Assay: as above
# Method: as §1
row,Binder,SPOT peptide array binding signal intensity
1,VRTRRRPPPPPIPST,186

# Biological target: ScLsb1
# Assay: as above
# Method: as §1
row,Binder,SPOT peptide array binding signal intensity
1,VRTRRRPPPPPIPST,96.8

# Biological target: ScLsb2
# Assay: as above
# Method: as §1
row,Binder,SPOT peptide array binding signal intensity
1,VRTRRRPPPPPIPST,144

# Biological target: ScLsb3
# Assay: as above
# Method: as §1
row,Binder,SPOT peptide array binding signal intensity
1,VRTRRRPPPPPIPST,584

# Biological target: ScLsb4
# Assay: as above
# Method: as §1
row,Binder,SPOT peptide array binding signal intensity
1,VRTRRRPPPPPIPST,23.5

# Biological target: ScMyo3
# Assay: as above
# Method: as §1
row,Binder,SPOT peptide array binding signal intensity
1,VRTRRRPPPPPIPST,851

# Biological target: ScMyo5
# Assay: as above
# Method: as §1
row,Binder,SPOT peptide array binding signal intensity
1,VRTRRRPPPPPIPST,892

# Biological target: ScNbp2
# Assay: as above
# Method: as §1
row,Binder,SPOT peptide array binding signal intensity
1,VRTRRRPPPPPIPST,1260

# Biological target: ScPex13
# Assay: as above
# Method: as §1
row,Binder,SPOT peptide array binding signal intensity
1,VRTRRRPPPPPIPST,269

# Biological target: ScRvs167
# Assay: as above
# Method: as §1
row,Binder,SPOT peptide array binding signal intensity
1,VRTRRRPPPPPIPST,624

# Biological target: ScSho1
# Assay: as above
# Method: as §1
row,Binder,SPOT peptide array binding signal intensity
1,VRTRRRPPPPPIPST,141

# Biological target: ScSla1-D1-D2
# Assay: as above
# Method: as §1
row,Binder,SPOT peptide array binding signal intensity
1,VRTRRRPPPPPIPST,3390

# Biological target: ScSla1-D3
# Assay: as above
# Method: as §1
row,Binder,SPOT peptide array binding signal intensity
1,VRTRRRPPPPPIPST,488

# Biological target: SpAbp1-D1
# Assay: as above
# Method: as §1
row,Binder,SPOT peptide array binding signal intensity
1,VRTRRRPPPPPIPST,13.5

# Biological target: SpBbc1
# Assay: as above
# Method: as §1
row,Binder,SPOT peptide array binding signal intensity
1,VRTRRRPPPPPIPST,77.2

# Biological target: SpBzz1-D1
# Assay: as above
# Method: as §1
row,Binder,SPOT peptide array binding signal intensity
1,VRTRRRPPPPPIPST,2830

# Biological target: SpBzz1-D2
# Assay: as above
# Method: as §1
row,Binder,SPOT peptide array binding signal intensity
1,VRTRRRPPPPPIPST,430

# Biological target: SpCyk3
# Assay: as above
# Method: as §1
row,Binder,SPOT peptide array binding signal intensity
1,VRTRRRPPPPPIPST,2

# Biological target: SpHof1
# Assay: as above
# Method: as §1
row,Binder,SPOT peptide array binding signal intensity
1,VRTRRRPPPPPIPST,248

# Biological target: SpHof1-2
# Assay: as above
# Method: as §1
row,Binder,SPOT peptide array binding signal intensity
1,VRTRRRPPPPPIPST,73

# Biological target: SpHof1-3
# Assay: as above
# Method: as §1
row,Binder,SPOT peptide array binding signal intensity
1,VRTRRRPPPPPIPST,88.2

# Biological target: SpHse1
# Assay: as above
# Method: as §1
row,Binder,SPOT peptide array binding signal intensity
1,VRTRRRPPPPPIPST,42.8

# Biological target: SpLsb1
# Assay: as above
# Method: as §1
row,Binder,SPOT peptide array binding signal intensity
1,VRTRRRPPPPPIPST,63.5

# Biological target: SpLsb4
# Assay: as above
# Method: as §1
row,Binder,SPOT peptide array binding signal intensity
1,VRTRRRPPPPPIPST,1370

# Biological target: SpMyo1
# Assay: as above
# Method: as §1
row,Binder,SPOT peptide array binding signal intensity
1,VRTRRRPPPPPIPST,1460

# Biological target: SpNbp2
# Assay: as above
# Method: as §1
row,Binder,SPOT peptide array binding signal intensity
1,VRTRRRPPPPPIPST,≤ 0

# Biological target: SpPex13
# Assay: as above
# Method: as §1
row,Binder,SPOT peptide array binding signal intensity
1,VRTRRRPPPPPIPST,30

# Biological target: SpRvs167
# Assay: as above
# Method: as §1
row,Binder,SPOT peptide array binding signal intensity
1,VRTRRRPPPPPIPST,265

# Biological target: SpSla1-D1-D2
# Assay: as above
# Method: as §1
row,Binder,SPOT peptide array binding signal intensity
1,VRTRRRPPPPPIPST,520

# Biological target: SpSla1-D3
# Assay: as above
# Method: as §1
row,Binder,SPOT peptide array binding signal intensity
1,VRTRRRPPPPPIPST,1
